# Assay results from PubChem BioAssay (Tox21).
# Several values for one entry are separate records, joined by “and”; a condition that tells them apart may be missing. Equal entries are not always repeated. Results filed as inconclusive are left out. Where a call stands in place of a potency, no number is given. More than one record can exist for a structure, and the calls need not agree. Activity calls are given as the source filed them. Unless noted, the call rests on the fitted dose curve; in most records, active means well fitted curve in the direction sought with a large enough effect in the repeat runs; inconclusive means weak or mixed curves; inactive means no such curve, though single readings can be large; an effect the other way counts as inactive or inconclusive. Residues, ends and D or L forms follow the SMILES beside them.
# Assays:
# [1] = qHTS assay to identify small molecule agonists of the sonic hedgehog signaling (Shh) pathway (AID 1259368; calls by dose curve;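 further: NIH/3T3-derived 3T3Gli1-Luc cells carrying a stable Gli1-driven firefly luciferase reporter; series mostly up to about 92 µM; nearly all actives have a fitted effect of over 15% in size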)
# In short: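 Read-out: firefly luciferase luminescence from a Gli1 response element reporter stably integrated in NIH/3T3-derived 3T3Gli1-Luc cells, measured 30 min at room temperature after reagent addition. Compound exposure lasted 24 hr at 37 C, 5% CO2.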
# [2] = qHTS assay to identify small molecule antagonists of the sonic hedgehog signaling (Shh) pathway (AID 1259369; calls by dose curve; further: nearly all actives have a fitted effect of over 45% in size; further: potency means the concentration at half of the fitted maximal effect)
# In short: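 Luminescence readout: firefly Luc under Gli1 response element in 3T3Gli1-Luc cells (NIH/3T3 clone). Antagonist mode, stimulation by conditioned medium; compound exposure 24hr at 37 C, 5% CO2.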
# [3] = qHTS assay to identify small molecule agonists of the androgen receptor (AR) signaling pathway in the presence of an antagonist - cell viability counter screen (AID 1259379); further: nearly all actives have a fitted effect of over 25% in size; further: potency means the concentration at half of the fitted maximal effect
# In short: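 Viability counter screen: CellTiter-Fluor fluorescence, measured in the same wells as the luciferase read-out. MDA-kb2 cells, 3,000/well, with nilutamide at 3.0uM final and compounds at 15 concentrations, 16 hr at 37C, 0% CO2.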
# [4] = qHTS assay to identify small molecule agonists of the estrogen receptor beta (ER-beta) signaling pathway - cell viability counter screen (AID 1259380); further: nearly all actives have a fitted effect of over 30% in size
# In short: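 Luminescence read-out (CellTiter-Glo, 30 min, room temp) taken in the same wells as the beta-lactamase reporter assay; ER-beta-UAS-bla HEK293T cells exposed to DMSO-dissolved compounds for 16 hr at 37C in 2% charcoal-stripped FBS medium.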
# [5] = target: Estrogen receptor (Homo sapiens) (UniProt P03372); test: qHTS assay to identify small molecule agonists of the estrogen receptor alpha (ER-alpha) signaling pathway in the presence of an antagonist (AID 1259383; calls by dose curve; further: top concentration of the series differs between compounds; nearly all actives have a fitted effect of over 15% in size)
# Chain of Estrogen receptor (Homo sapiens) (P03372 whole entry, looked up): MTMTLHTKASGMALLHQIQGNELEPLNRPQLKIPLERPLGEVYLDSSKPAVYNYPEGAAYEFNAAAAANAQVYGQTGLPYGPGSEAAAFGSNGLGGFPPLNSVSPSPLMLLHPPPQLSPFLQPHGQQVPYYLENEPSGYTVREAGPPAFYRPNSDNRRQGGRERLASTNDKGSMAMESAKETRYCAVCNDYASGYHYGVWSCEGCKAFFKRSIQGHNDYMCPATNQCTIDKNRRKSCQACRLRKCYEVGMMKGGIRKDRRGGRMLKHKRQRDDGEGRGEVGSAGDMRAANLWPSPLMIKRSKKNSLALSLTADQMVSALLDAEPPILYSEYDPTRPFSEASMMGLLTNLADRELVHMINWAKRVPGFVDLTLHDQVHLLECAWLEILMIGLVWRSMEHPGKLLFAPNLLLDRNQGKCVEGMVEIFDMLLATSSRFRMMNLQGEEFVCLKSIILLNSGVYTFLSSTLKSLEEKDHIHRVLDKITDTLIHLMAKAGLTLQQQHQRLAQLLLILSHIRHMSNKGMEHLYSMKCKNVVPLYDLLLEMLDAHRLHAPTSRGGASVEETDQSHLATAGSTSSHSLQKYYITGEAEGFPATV
# In short: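 Luciferase luminescence (ONE-Glo, 30min at room temperature) measured in VM7Luc4E2 cells after 22hr compound exposure at 15 concentrations, with 10.0nM ICI-182,780 final present; cells express endogenous ER-alpha and carry four EREs upstream of luciferase.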
# [6] = qHTS assay to identify small molecule agonists or antagonists of the thyroid stimulating hormone receptor (TSHR) signaling pathway - wild type cell line counter screen (AID 1259384; calls by dose curve)
# In short: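 Wild-type Hek293 cells, 800/well, 18 h at 37C, then compound with Ro20-1724 for 30 min RT. cAMP by HTRF (cAMP-d2/anti-cAMP cryptate), 1 h RT, fluorescence read. 15 concentrations, triplicates.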
# [7] = target: Thyrotropin receptor (Homo sapiens) (UniProt P16473); test: qHTS assay to identify small molecule antagonists of the thyroid stimulating hormone receptor (TSHR) signaling pathway (AID 1259385; calls by dose curve; further: nearly all actives have a fitted effect of over 20% in size)
# Chain of Thyrotropin receptor (Homo sapiens) (P16473 whole entry, looked up): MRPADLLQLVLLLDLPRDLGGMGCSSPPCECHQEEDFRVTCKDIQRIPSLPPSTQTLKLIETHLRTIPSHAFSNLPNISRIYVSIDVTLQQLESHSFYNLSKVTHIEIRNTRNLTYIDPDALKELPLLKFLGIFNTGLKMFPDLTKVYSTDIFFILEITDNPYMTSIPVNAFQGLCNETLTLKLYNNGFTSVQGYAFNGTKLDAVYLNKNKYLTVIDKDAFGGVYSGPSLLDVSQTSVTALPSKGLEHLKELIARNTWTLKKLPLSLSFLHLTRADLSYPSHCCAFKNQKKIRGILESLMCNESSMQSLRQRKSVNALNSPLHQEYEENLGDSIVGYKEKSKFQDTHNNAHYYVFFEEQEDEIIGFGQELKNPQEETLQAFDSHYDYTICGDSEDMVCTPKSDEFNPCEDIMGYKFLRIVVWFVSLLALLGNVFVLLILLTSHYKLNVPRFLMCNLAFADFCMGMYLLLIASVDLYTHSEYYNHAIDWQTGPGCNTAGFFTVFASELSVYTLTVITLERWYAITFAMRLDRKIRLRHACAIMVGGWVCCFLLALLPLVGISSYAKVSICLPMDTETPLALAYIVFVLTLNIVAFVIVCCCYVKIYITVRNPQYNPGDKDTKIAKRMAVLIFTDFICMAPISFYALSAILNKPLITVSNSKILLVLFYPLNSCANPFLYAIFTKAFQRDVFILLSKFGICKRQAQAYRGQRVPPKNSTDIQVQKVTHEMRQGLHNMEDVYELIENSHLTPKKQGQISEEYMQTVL
# In short: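 TSHR-HEK293 cells (800/well) plated 18 h, then compounds with Ro20-1724 and TSH at 1.5 ng/mL final, 30 min at room temperature. cAMP quantified by HTRF (cAMP-d2/anti-cAMP-cryptate, 1 h); 15 concentrations in triplicate.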
# [8] = qHTS assay to identify small molecule agonists of the estrogen receptor alpha (ER-alpha) signaling pathway in the presence of an antagonist - cell viability counter screen (AID 1259386);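 further: cells exposed to compounds for 22 h at 37 °C before the viability read; nearly all actives have a fitted effect of over 30% in size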; further: potency means the concentration at half of the fitted maximal effect
# In short: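 Read-out: CellTiter-Fluor fluorescence after 1hr reagent incubation, measured in the same wells as the luciferase readout. VM7Luc4E2 cells were exposed to 15 compound concentrations with 10.0nM ICI-182,780 for 22hr at 37C.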
# [9] = target: Progesterone receptor (Homo sapiens) (UniProt P06401); test: qHTS assay to identify small molecule agonists of the progesterone receptor (PR) signaling pathway (AID 1346784; calls by dose curve; further: nearly all actives have a fitted effect of over 30% in size)
# Chain of Progesterone receptor (Homo sapiens) (P06401 whole entry, looked up): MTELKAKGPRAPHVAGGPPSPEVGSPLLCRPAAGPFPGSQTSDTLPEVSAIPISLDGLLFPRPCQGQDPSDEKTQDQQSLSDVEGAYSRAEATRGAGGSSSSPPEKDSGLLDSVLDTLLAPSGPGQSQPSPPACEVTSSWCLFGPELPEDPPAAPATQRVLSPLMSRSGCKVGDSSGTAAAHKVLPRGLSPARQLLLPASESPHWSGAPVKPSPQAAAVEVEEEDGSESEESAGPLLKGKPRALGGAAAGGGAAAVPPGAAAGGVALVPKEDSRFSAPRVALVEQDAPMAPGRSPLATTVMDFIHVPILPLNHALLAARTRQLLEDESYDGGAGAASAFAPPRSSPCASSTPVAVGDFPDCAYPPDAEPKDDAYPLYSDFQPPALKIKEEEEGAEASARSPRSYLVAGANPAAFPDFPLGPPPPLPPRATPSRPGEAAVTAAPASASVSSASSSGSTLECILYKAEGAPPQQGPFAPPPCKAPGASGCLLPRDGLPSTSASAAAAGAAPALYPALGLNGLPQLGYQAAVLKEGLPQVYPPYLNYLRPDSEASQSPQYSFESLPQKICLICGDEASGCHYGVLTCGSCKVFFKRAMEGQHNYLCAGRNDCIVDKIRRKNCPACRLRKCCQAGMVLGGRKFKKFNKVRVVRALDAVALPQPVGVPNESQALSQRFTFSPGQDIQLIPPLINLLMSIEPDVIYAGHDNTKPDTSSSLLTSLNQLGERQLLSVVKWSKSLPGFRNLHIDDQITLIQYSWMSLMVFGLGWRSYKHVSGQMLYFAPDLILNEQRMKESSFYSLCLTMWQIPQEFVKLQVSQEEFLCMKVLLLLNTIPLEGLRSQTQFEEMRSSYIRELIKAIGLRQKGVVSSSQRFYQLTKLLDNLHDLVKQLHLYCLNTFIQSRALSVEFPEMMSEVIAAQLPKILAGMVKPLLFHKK
# In short: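 Seed PR-UAS-bla HEK 293T cells (2% charcoal-stripped FBS), incubate 6 hr at 37C; add compounds in DMSO, 16 hr at 37C; add LiveBLAzer B/G substrate, 2 hr RT; read fluorescence intensity.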
# [10] = target: Progesterone receptor (Homo sapiens) (UniProt P06401); test: qHTS assay to identify small molecule antagonists of the progesterone receptor (PR) signaling pathway (AID 1346795; active means well fitted inhibition curve with a large enough effect in the signal ratio in the repeat runs, not every such curve was filed as active; the % refers to the signal ratio)
# In short: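 Screening used a GripTite HEK293T line with PR-responsive UAS-beta-lactamase. Cells were challenged with compound in the presence of 1 nM R5020 final for 16 hr at 37C; B/G FRET substrate, 2 hr room temperature, fluorescence.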
# [11] = qHTS assay to identify small molecule antagonists of the progesterone receptor (PR) signaling pathway - cell viability counter screen (AID 1346798); further: series mostly up to about 92 µM; nearly all actives have a fitted effect of over 50% in size
# In short: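 Measures cytotoxicity in parallel with the PR antagonist reporter read: HEK293T PR-UAS-bla cells get compound and R5020 for 16 hr, and remaining viable cells are quantified by CellTiter-Glo luminescence.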
# [12] = qHTS assay to identify small molecule agonists of the progesterone receptor (PR) signaling pathway - cell viability counter screen (AID 1346799; calls by dose curve; further: nearly all actives have a fitted effect of over 45% in size)
# In short: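 Using the same plates as the PR reporter screen, HEK293T PR-UAS-bla cells received compounds for 16 hr at 37C and were then lysed with CellTiter-Glo; luminescence was read 30 min later at room temperature.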
# [13] = qHTS assay to identify small molecule antagonists of the TGF-beta/Smad signaling pathway - cell viability counter screen (AID 1346824); further: nearly all actives have a fitted effect of over 50% in size
# In short: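 SBE-bla HEK 293T cells, incubated overnight, then compound plus 0.25 ng/mL TGF-beta1 (stock added) for 5 hr at 37 C. Viability was read in the same wells by CellTiter-Glo luminescence after 30 min at room temperature.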
# [14] = qHTS assay to identify small molecule agonists of the TGF-beta/Smad signaling pathway - cell viability counter screen (AID 1346829); further: top concentration of the series differs between compounds; nearly all actives have a fitted effect of over 45% in size
# In short: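 HEK 293T SBE-bla line, 5 hr compound exposure at 37 C, multiplexed CellTiter-Glo viability read by luminescence.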
# [15] = qHTS assay to identify small molecule agonists of the TGF-beta/Smad signaling pathway (AID 1346859; active means well fitted activation curve with a large enough effect in the signal ratio in the repeat runs, not every such curve was filed as active; the % refers to the signal ratio; further: series mostly up to about 77 µM)
# In short: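 Beta-lactamase reporter activity downstream of Smad binding elements was measured in stably transfected HEK 293T cells; compounds were incubated for 5 hr, substrate for 2 hr at room temperature.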
# [16] = target: Thyrotropin-releasing hormone receptor (Homo sapiens) (UniProt P34981); test: qHTS assay to identify small molecule antagonists of the thyrotropin-releasing hormone receptor (TRHR) signaling pathway (AID 1346877; active means well fitted inhibition curve with a large enough effect in the repeat runs, not every such curve was filed as active; further: series mostly up to about 51 µM)
# Chain of Thyrotropin-releasing hormone receptor (Homo sapiens) (P34981 whole entry, looked up): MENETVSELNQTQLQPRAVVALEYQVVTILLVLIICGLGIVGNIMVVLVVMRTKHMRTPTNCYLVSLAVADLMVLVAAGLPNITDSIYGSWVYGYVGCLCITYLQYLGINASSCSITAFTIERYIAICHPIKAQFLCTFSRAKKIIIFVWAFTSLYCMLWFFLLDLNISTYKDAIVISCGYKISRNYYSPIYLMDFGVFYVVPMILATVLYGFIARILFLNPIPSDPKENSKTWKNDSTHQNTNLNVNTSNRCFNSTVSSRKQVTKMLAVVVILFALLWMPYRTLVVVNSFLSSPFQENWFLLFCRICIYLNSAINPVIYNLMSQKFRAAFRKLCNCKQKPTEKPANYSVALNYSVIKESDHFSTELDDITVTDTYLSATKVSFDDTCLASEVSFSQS
# In short: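 HEK293/TRHR cells, 18 h, 37 °C; Ca2+ dye 2 h; cpd 5 min RT; TRH 1 nM final; fluorescence read 3 min, 1 s intervals; 15 concs, triplicate.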
# [17] = qHTS assay to identify small molecule antagonists of the estrogen receptor beta (ER-beta) signaling pathway - cell viability counter screen (AID 1259382); further: series mostly up to about 92 µM; nearly all actives have a fitted effect of over 55% in size
# In short: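 Luminescent ATP read-out (CellTiter-Glo, 30 min, RT) taken in the same wells as the bla reporter assay. HEK293T ER-beta-UAS-bla cells in 2% charcoal-stripped FBS were exposed to compounds with 1nM E2 for 16 hr at 37C.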
# [18] = target: Estrogen receptor beta (Homo sapiens) (UniProt Q92731); test: qHTS assay to identify small molecule agonists of the estrogen receptor beta (ER-beta) signaling pathway (AID 1259377; active means well fitted activation curve with a large enough effect in the signal ratio in the repeat runs, not every such curve was filed as active; the % refers to the signal ratio)
# Chain of Estrogen receptor beta (Homo sapiens) (Q92731 whole entry, looked up): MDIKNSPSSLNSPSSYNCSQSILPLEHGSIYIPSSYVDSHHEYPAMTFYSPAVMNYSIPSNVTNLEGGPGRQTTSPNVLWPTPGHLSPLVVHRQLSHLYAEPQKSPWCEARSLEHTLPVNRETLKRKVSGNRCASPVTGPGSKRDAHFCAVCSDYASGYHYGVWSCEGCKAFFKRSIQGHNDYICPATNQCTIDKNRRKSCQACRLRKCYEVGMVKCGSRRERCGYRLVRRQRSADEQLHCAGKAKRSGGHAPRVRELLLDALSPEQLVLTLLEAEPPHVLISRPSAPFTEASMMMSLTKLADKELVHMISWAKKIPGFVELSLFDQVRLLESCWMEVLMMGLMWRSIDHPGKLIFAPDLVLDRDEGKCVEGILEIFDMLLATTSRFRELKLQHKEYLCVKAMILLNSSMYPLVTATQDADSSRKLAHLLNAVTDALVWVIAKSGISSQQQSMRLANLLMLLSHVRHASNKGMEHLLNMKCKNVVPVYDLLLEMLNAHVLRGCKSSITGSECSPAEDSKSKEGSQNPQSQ
# In short: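 Screening used GripTite ER-beta-UAS-bla cells held in 2% charcoal-stripped FBS medium. After overnight (16 hr) compound incubation at 37C, beta-lactamase activity was detected with a FRET substrate by fluorescence.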
# [19] = target: Estrogen receptor beta (Homo sapiens) (UniProt Q92731); test: qHTS assay to identify small molecule antagonists of the estrogen receptor beta (ER-beta) signaling pathway (AID 1259378; active means well fitted inhibition curve with a large enough effect in the signal ratio in the repeat runs, not every such curve was filed as active; the % refers to the signal ratio)
# In short: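 ER-beta-UAS-bla HEK293T cells in 2% charcoal-stripped FBS medium treated with compound plus 1nM final 17-beta-estradiol for 16 hr at 37C. Beta-lactamase reporter read by FRET substrate fluorescence after 2 hours at room temperature.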
# [20] = target: Androgen receptor (Homo sapiens) (UniProt P10275); test: qHTS assay to identify small molecule agonists of the androgen receptor (AR) signaling pathway in the presence of an antagonist (AID 1259381; calls by dose curve; further: nearly all actives have a fitted effect of over 15% in size)
# Chain of Androgen receptor (Homo sapiens) (P10275 whole entry, looked up): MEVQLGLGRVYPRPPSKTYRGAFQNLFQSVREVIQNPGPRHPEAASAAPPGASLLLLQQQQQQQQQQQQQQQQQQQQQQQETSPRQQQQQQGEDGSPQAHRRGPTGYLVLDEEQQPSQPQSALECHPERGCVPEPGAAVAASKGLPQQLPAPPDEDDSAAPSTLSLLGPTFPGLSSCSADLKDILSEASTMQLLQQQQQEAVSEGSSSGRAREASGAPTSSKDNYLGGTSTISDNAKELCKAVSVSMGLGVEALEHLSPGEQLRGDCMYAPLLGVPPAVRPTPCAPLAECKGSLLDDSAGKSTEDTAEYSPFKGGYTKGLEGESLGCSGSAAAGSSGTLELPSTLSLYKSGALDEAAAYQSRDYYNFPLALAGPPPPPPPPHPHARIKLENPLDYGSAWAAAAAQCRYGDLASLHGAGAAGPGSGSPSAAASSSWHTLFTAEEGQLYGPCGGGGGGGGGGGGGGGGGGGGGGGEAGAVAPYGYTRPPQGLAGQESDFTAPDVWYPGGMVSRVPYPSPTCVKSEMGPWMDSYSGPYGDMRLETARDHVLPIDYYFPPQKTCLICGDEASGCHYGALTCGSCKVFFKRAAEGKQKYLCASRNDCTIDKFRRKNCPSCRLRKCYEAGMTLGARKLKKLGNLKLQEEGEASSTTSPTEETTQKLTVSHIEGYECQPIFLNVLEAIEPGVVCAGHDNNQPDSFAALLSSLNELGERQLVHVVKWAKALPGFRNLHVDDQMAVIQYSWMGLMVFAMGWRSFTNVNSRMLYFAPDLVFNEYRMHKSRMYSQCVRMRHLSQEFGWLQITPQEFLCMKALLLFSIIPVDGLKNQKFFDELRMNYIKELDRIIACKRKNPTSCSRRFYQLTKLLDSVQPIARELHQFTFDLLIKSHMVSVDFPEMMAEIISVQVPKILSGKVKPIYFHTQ
# In short: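 Luciferase read-out (ONE-Glo, 30min room temperature) in MDA-kb2 MMTV-reporter cells; agonist mode run in presence of AR antagonist nilutamide, 3.0uM final. Compounds tested as 15-point series, 16hr exposure at 37C, 0% CO2.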
Structure (SMILES),outcome [1],Potency [2],Potency [3],Potency [4],Potency [5],outcome [6],outcome [7],Potency [8],Potency [9],outcome [10],Potency [11],Potency [12],outcome [13],Potency [14],outcome [15],outcome [16],Potency [17],outcome [18],Potency [19],Potency [20]
O=C(O)CCC(=O)O,inactive,inactive,inactive,inactive,inactive,inactive,inactive,inactive,inactive,inactive,inactive,inactive,inactive,inactive,inactive,inactive,,,,
O=S(=O)(O)c1ccc2cc(O)ccc2c1,inactive,inactive,inactive,inactive,,,,inactive,inactive,inactive,inactive,inactive,inactive,inactive,inactive,inactive,,,,
CC(O)CO (centres undefined),inactive,inactive,inactive,inactive,inactive,inactive,inactive,inactive,inactive,inactive,inactive,inactive,inactive,inactive,inactive,inactive,inactive,,,
O=C(O)c1[nH]n(-c2ccc(S(=O)(=O)O)cc2)c(=O)c1N=Nc1ccc(S(=O)(=O)O)cc1,inactive,inactive and 57.1 µM (active),23.7 µM (active) and 54.6 µM (active) and 28.6 µM (active),inactive,inactive,inactive,inactive,29.8 µM (active) and 61.3 µM (active) and 25.5 µM (active),,,inactive,inactive,inactive,inactive,inactive,inactive,,,,
CCC1(c2ccccc2)C(=O)NCNC1=O,inactive,inactive,inactive,inactive,,inactive,inactive,inactive,inactive,inactive,inactive,inactive,inactive,inactive,inactive,,,inactive,inactive,
O=C(O)C(=O)O,inactive,inactive and 1.22 µM (active),inactive,inactive,,inactive,inactive,inactive,inactive,inactive,inactive,inactive,inactive,inactive,inactive,,inactive,,,
OCCc1ccccc1,inactive,inactive,inactive,inactive,,inactive,inactive,inactive,inactive,inactive,inactive,inactive,inactive,inactive,inactive,inactive,,,,
CC(O)C(=O)O (centres undefined),inactive,inactive,inactive,inactive,inactive,inactive,inactive,inactive,inactive,inactive,inactive,inactive,inactive,inactive,inactive,inactive,,,,
O=C(O)CS,inactive,inactive and 30.9 µM (active),inactive,inactive,inactive,,,inactive,,,inactive,inactive,inactive,inactive,inactive,inactive,,,,
O=NO,inactive,inactive,inactive,inactive,,inactive,inactive,inactive,,,inactive,inactive,inactive,inactive,inactive,,inactive,,,
NC(=O)NC1NC(=O)NC1=O (centres undefined),inactive,inactive,inactive,inactive,,inactive,inactive,inactive,inactive,inactive,inactive,inactive,inactive,inactive,inactive,inactive,,,,
Nc1ccc(S(=O)(=O)c2ccc(N)cc2)cc1,inactive,inactive,inactive,inactive,inactive,inactive,inactive,inactive,inactive,inactive,inactive,inactive,inactive,inactive,inactive,inactive,inactive,,,
COC(=O)[C@H](Cc1ccccc1)NC(=O)[C@@H](N)CC(=O)O (H-Asp-Phe-OMe),inactive,inactive,inactive,inactive,inactive,inactive,inactive,inactive,inactive,inactive,inactive,inactive,inactive,inactive,inactive,inactive,inactive,,,
O=C(c1ccccc1)c1ccccc1,inactive,inactive,inactive,inactive,,,,inactive,inactive,inactive,inactive,inactive,,inactive,inactive,,inactive,,,inactive
COc1c2occc2cc2ccc(=O)oc12,inactive,24.3 µM (active) and inactive,inactive,inactive,,inactive,inactive,inactive,inactive,inactive,inactive,inactive,inactive,inactive,inactive,,,inactive,inactive,
CCCCCCCCCCCCCCCC(=O)O,inactive,inactive,inactive,inactive,,inactive,inactive,inactive,inactive,inactive,inactive,inactive,inactive,inactive,inactive,inactive,,inactive,inactive,
O=C(O)CCCCC(=O)O,inactive,inactive,inactive,inactive,inactive,inactive,inactive,inactive,inactive,inactive,inactive,inactive,inactive,inactive,inactive,inactive,,,,
N=C(N)c1ccc(OCCCCCOc2ccc(C(=N)N)cc2)cc1,inactive,3.84 µM (active) and 2.33 µM (active) and 18.8 µM (active),inactive,inactive,inactive,inactive,inactive,inactive,inactive,inactive,inactive,inactive,inactive,inactive,inactive,inactive,,,,
